NS1 inh – blocks influenza NS1 protein function. Potency, µM (doses to about 46.1 µM), for inactives: top-dose activity, positive = more growth. hit rate 0.4% among 270,000; calls by dose curve; note: actives are rising curves; nearly all actives have a fitted effect of over 50% in size
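OD600 was taken as the measure of yeast growth restored by compound in an NS1-expressing S. cerevisiae strain. Cells had been washed out of glucose medium and diluted 1:100 into galactose -URA medium, pH 6.0.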
Vaccinia mCherry – vaccinia inhibition (mCherry reporter); Vaccinia virus mCherry reporter infection, fluorescence; Potency, µM (titrated, usually from 36.5 µM), for inactives: top-dose activity change, negative = inhibition, hits mostly inhibitors; hit rate 0.63% among 310,000; calls by dose curve; tested in A549 cells; note: % is set by controls: 0 for no effect and ±100 for the full control effect; nearly all actives have a fitted effect of over 35% in size
HCV inh – inhibitors of hepatitis C virus infection; hit rate 3.4% among 340,000; Huh7.5.1 HCVcc-Cre infection, luciferase reporter, 44 h; Potency, µM (titrated, usually from 41.8 µM), inactives show at the top dose activity change, negative = inhibition, usual class: inhibitors; note: % is set by controls: 0 for no effect and ±100 for the full control effect
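HCVcc-Cre virus at an moi near 0.5 was added right after compound to cells cultured 4 h from seeding (1,000 cells/well). Luciferase activity was determined 44 h later, 15 min after substrate addition at RT.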
Pf growth 96h – P. falciparum growth inhibition at 96 hour, primary screen for plastid delayed-death inhibitors; hit rate 6.9% among 320,000; P. falciparum luciferase reporter growth, 96 h; Potency, µM (titrated, usually from 28.7 µM), for the others: top-dose activity change, negative = inhibition, actives largely listed as inhibitors; note: % is set by controls: 0 for no effect and ±100 for the full control effect
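Delayed-death screen, second-generation endpoint: infected erythrocytes, 2% hematocrit, 0.05% parasitemia final; 96 hours at 37 C, 5% CO2; luciferase detection reagent; luminescence decrease equals reduced growth.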
Pf growth 48h – P. falciparum growth inhibition at 48 hours (one generation); P. falciparum luciferase growth in erythrocytes, 48 h; Potency, µM (titrated, usually from 28.7 µM), without a hit: top-dose activity change, negative = inhibition, hits mostly inhibitors; hit rate 5.9% among 310,000; note: % is set by controls: 0 for no effect and ±100 for the full control effect
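Parasite viability was followed by luminescence of a genomically integrated firefly luciferase. Cultures held 0.1% parasitemia at 2% hematocrit (final), incubated under 5% CO2 at 37 C.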
Vaccinia Venus – vaccinia inhibition (Venus reporter) | AID 720580 | hit rate 0.46% among 330,000 | Vaccinia virus Venus reporter expression, fluorescence | Potency, µM (series often up to 36.5 µM), for the others: top-dose activity change, negative = inhibition, hits mostly inhibitors; calls by dose curve; tested in A549 cells; note: % is set by controls: 0 for no effect and ±100 for the full control effect; nearly all actives have a fitted effect of over 30% in size
* = called active by the depositor; i = inactive; ? = inconclusive; . = no result given. Most compounds without a hit are left out; they make up all but 11% or so of the library. Unless noted, calls come from the whole dose curve; as a rule, active = well fitted inhibition curve with a large enough effect; inconclusive = small, poorly fitted or top-dose-only effect, or another doubt; inactive = no such curve, though single readings can be large or run the other way. Potency is the fitted concentration of half-maximal effect.

SMILES | NS1 inh | Vaccinia mCherry | HCV inh | Pf growth 96h | Pf growth 48h | Vaccinia Venus
O=C(Nc1ccc(N2CCCC2)cc1)c1ccc(Br)cc1 | 21.7% | . | -18.5% | 0.0% | 13.1µM* | .
CCOc1cccc(OCCCCN2CCOCC2)c1 | -9.5% | . | -13.3% | 0.0% | ? | -0.3%
C#CCOCCOCCOCCNc1nc(N2CCN(C(=O)[C@H](CCC(=O)O)n3cc(C(N)Cc4ccc(O)cc4)nn3)CC2)nc(N2CCN(C(=O)[C@H](Cc3ccc(O)cc3)n3cc(C(N)[C@H](C)CC)nn3)CC2)n1 (stereo partly drawn) | ? | . | . | 12.0% | -5.7% | .
CN(Cc1ccco1)C(=O)Cn1ncc2c([nH]c3ccccc32)c1=O | -3.3% | . | ? | 9.28µM* | -8.1% | .
CC(=O)c1ccc(S(=O)(=O)N2CCN(c3nc(-c4cccnc4)nc4ccccc34)CC2)cc1 | . | . | ? | ? | 8.28µM* | .
O=C(Nc1ccc(OC(F)F)cc1)c1ncc(Cl)c(Cl)c1Cl | . | -8.8% | 1.5% | 5.8% | 2.3% | -13.2%
Cc1ccc(CN(C)c2nc(-c3cccnc3)nc3ccccc23)o1 | -22.6% | -0.6% | ? | 11.7µM* | ? | -3.9%
O=c1c2cccnc2nc2n1CCCCC2 | 6.5% | i | 8.5% | 3.0% | 10.0% | -8.2%
NC(=S)N/N=C/c1ccc(-c2cccc([N+](=O)[O-])c2)o1 | -1.1% | 4.47µM* | ? | ? | ? | 5.01µM*
CCOC(=O)C1CCN(CC(=O)N2CCCc3c2c(=O)oc2ccc(OCc4ccccc4)cc32)CC1 | . | -17.6% | . | . | . | -5.2%
O=C(NCc1ccccn1)C(=O)NCC1OCCCN1S(=O)(=O)c1ccc(F)cc1 (stereo not drawn) | 12.2% | i | . | 21.3% | 1.4% | -10.5%
C[C@]12c3[nH]c4cc(-c5ccco5)ccc4c3CCN1C(=O)[C@@H](CC(=O)NCC13CC4CC(CC(C4)C1)C3)C[C@@H]2C(=O)N1CCCCC1 | . | 11.2µM* | 6.5% | . | . | ?
Cc1ccc(C)c(N2CCN(C(=O)c3csc(C)c3C)CC2)c1 | -23.0% | i | 6.2% | 19.6% | -20.6% | -16.3%
NC(=O)C1CCN(C(=O)CCSCc2ccc(Cl)c(Cl)c2)CC1 | 6.3% | -22.0% | 3.2% | ? | 0.0% | -9.0%
COCc1cc(C)nc(SCC(=O)Nc2cc3c(cc2C#N)OCO3)c1C#N | ? | -11.2% | 10µM* | 12.0% | 3.0% | -4.6%
CC1(C)CC(N2CCOCC2)=CC(=[N+]2CCOCC2)C1 | . | -0.4% | 9.3% | 8.28µM* | 13.1µM* | 2.9%
COC(=O)c1ccc(-n2c(C)cc(/C=N/Nc3nc(C)cc(=O)[nH]3)c2C)cc1 | 7.9% | -4.0% | ? | 13.1µM* | 8.28µM* | -15.9%
Cc1c(C#N)c(NC(=O)CCl)n(Cc2ccccc2)c1C | 5.3% | ? | ? | 18.5µM* | ? | ?
O=C(NCc1ccccc1Cl)C1CCC(CNc2nc(=S)[nH]c3ccccc23)CC1 (stereo not drawn) | . | i | -28.4% | ? | ? | -6.5%
CCCNC(=O)C1(C)CCN(C(=O)c2cc(C)n(C(C)(C)C)n2)C1 (stereo not drawn) | . | 13.4% | . | . | . | -4.7%
CCOC(=O)c1cccc(NC(=O)CSc2nnnn2CC)c1 | -5.4% | i | -14.1% | -7.8% | -3.1% | -3.3%
CC(=O)Nc1ccc(NC(=O)N2CCOCC2)cc1 | . | -7.1% | . | . | . | -4.0%
Cc1ccc(NCc2nnc(SCC(=O)N3CCc4ccccc43)n2C)cc1 | -5.4% | . | -24.6% | 4.65µM* | -27.8% | .

Compound activity from PubChem BioAssay.
